Reference: ChEMBL document CHEMBL1157539, “Thousands of chemical starting points for antimalarial lead identification” (Nature, 2010)

Key:
Type in all cases: functional
Plasmodium falciparum [1] = experiment: GSK_TCMDC: Inhibition of Plasmodium falciparum 3D7 in whole red blood cells, using parasite LDH activity as an index of growth. Test compounds present at 2uM
Plasmodium falciparum [2] = experiment: GSK_TCMDC: Inhibition of Plasmodium falciparum Dd2 in whole red blood cells, using parasite LDH activity as an index of growth. Test compounds present at 2uM
HepG2 = experiment: GSK_TCMDC: Percent inhibition of human HepG2 cell line. Test compounds present at 10uM.

Row | SMILES | Inhibition (Plasmodium falciparum [1]) | Inhibition (Plasmodium falciparum [2]) | Inhibition (HepG2)
1 | Nc1nc(-c2ccccn2)nc(-n2nc(-c3cccc(C(F)(F)F)c3)cc2N)n1.O=C(O)C(F)(F)F | 87% | 74% | 14%
2 | FC(F)(F)c1ccc2[nH]ccc(=NN=CC=Cc3ccccc3)c2c1 | 82% | 9% | 0%
3 | O=C(Cn1c(SCc2cccc(F)c2F)cc(=O)c2ccccc21)N(CCc1c[nH]cn1)Cc1ccc(-c2ccc(C(F)(F)F)cc2)cc1 | 100% | 72% | 18%
4 | Cc1cc(N(CCO)CCCN2CCCCC2)nc(Nc2ccc(Cl)cc2)n1.Cl | 100% | 18% | 12%
5 | Cc1cccn2c(=O)c3cc(C(=O)NCCN4CCOCC4)c(=N)n(CCc4ccccc4)c3nc12 | 100% | 85% | 13%
6 | CC(C)(C)c1nn(-c2ccc(Cl)cc2)c2[nH]c(=O)c(CNCc3cccs3)cc12 | 100% | 77% | 5%
7 | Cc1ccc(C2CCN(CCCCNC(=O)c3ccc(NC(=O)c4ccc(Cl)cc4)cc3)CC2)c(C)c1.Cl | 96% | 10% | 23%
8 | CCCC1(NC[C@@H](O)[C@H](Cc2ccccc2)NC(=O)c2cc(NCC)cc(N3CCCCS3(=O)=O)c2)CC1.Cl | 98% | 98% | 1%
9 | COC(=O)c1ccc2[nH]cc(C3CCN(CCC4CCN(C(=O)/C=C/c5ccc(Cl)c(Cl)c5)CC4)CC3)c2c1 | 97% | 59% | 24%
10 | COc1ccccc1C1CCN(C2CCC(NC(=O)/C=C/c3cc(F)cc(F)c3)CC2)CC1 (stereo not given) | 91% | 15% | 45%
